Screens: PubChem, Broad Institute
Sampled rows, rich in hits. Any-hit rate of the full collection: about 3.1%.
ERAP1 inh: inhibitors of human ERAP1 aminopeptidase | Q9NZ08 | recombinant ERAP1, Leu-AMC fluorescence, 60 min | inhibition, % at 10.7 µM | 0.15% of 340,000 active | AID 652197;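 active = mean replicate inhibition of at least 30%, or all replicates individually reaching that 30% level; inactive = mean below 30% and not every replicate reaching it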;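 note: 0% = neutral control wells and 100% = L-leucinethiol positive control wells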
FGF22 binding: FGF22 (human) thermal shift binding. 1.5% of 340,000 active. recombinant FGF22 thermal shift, SYPRO orange fluorescence; percent of sucrose octasulfate shift, DMSO zero. AID 651658. activity (Tm shift, normalised), % at 9.99 µM;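 active = mean Tm shift, scaled 0 neutral to 100 positive control, at about 1.3% or above, every replicate too, limit read from the data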
CASP6 VEID inh: blocks human caspase-6 cleavage activity. 0.53% of 350,000 active. inhibition, % at 12.5 µM. AID 686996. purified caspase-6, Z-VEID-R110 cleavage fluorescence;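 active = mean inhibition across replicates at least about 35%, with every replicate also reaching that limit, limit read from the data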;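 note: 0% = median of neutral control wells and 100% = no fluorescence left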
SIRT5 block: blocks human SIRT5 desuccinylation of peptide. 1.1% of 330,000 active. Q9NXA8. Purified SirT5, succinyl-peptide AMC, trypsin-coupled fluorescence. AID 652115. inhibition, % at 15 µM; in the data active = inhibition above about 15%
Target sequence (Q9NXA8 whole entry, looked up): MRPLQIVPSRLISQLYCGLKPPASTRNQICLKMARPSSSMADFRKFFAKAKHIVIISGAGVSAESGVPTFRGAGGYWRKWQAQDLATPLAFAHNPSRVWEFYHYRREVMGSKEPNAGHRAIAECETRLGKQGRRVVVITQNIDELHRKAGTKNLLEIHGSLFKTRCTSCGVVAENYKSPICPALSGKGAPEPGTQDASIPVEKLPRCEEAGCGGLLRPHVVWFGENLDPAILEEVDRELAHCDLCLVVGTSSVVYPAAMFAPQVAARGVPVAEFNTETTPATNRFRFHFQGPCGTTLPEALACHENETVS
The depositor's hits bear a star; x = not tested or not shown.

SMILES | ERAP1 inh | FGF22 binding | CASP6 VEID inh | SIRT5 block
C[C@@H]1CN([C@H](C)CO)C(=O)c2cccc(NC(=O)C3CC3)c2O[C@@H]1CN(C)C | -4 | 0 | 0 | 3
COc1cccc(CN2CCC(C(=O)N3CCN(Cc4ccc5c(c4)OCO5)CC3)CC2)c1 | -9 | 0 | -10 | 17*
Cc1ccc(NS(=O)(=O)c2ccc(Br)s2)nc1 | 0 | 0 | 37* | 5
C[C@@H]1CN([C@H](C)CO)C(=O)Cc2cc(NC(=O)Nc3cccc4ccccc34)ccc2O[C@@H]1CN(C)C(=O)Nc1cccc2ccccc12 | -2 | 0 | x | 16*
COc1cc(CO)cc(I)c1O[C@H]1C=C(C(=O)NCCO)C[C@@H](N(CC2CCCCC2)C(=O)c2ccc(C(F)(F)F)cc2)[C@@H]1O | 1 | 0 | 2 | -2
CCOCCCNC(=S)NCCNc1nc2ccc(C)cc2cc1C#N | 1 | 44* | 2 | -1
CS(=O)(=O)N1CCCCN2[C@H](C1)[C@H](c1ccc(C#Cc3ccccn3)cc1)[C@@H]2CO | -2 | 0 | 0 | 0
COc1ccc(S(=O)(=O)N(C)C[C@H]2Oc3ccc(NC(=O)Cn4cnnn4)cc3CC(=O)N([C@@H](C)CO)C[C@H]2C)cc1 | 0 | 0 | 1 | -2
Cc1ccc(S(=O)(=O)Nc2ccc3c(c2)C(=O)N([C@H](C)CO)C[C@@H](C)[C@@H](CN(C)Cc2ccc(C(F)(F)F)cc2)OCCCC[C@H](C)O3)cc1 | -1 | -1 | 3 | 20*
Cc1noc(C)c1CSCC(=O)Nc1nc(-c2ccc(F)c(F)c2)cs1 | 5 | 0 | 0 | -2
Cc1c(NS(=O)(=O)c2ccc(Cl)c(C(=O)OC(C)C(=O)NCc3ccco3)c2)c(=O)n(-c2ccccc2)n1C (stereo not given) | 0 | 0 | 0 | 0
COc1cccc(C(=O)Nc2ccc3c(c2)C(=O)N(C)C[C@H](OC)[C@@H](C)CN(CC2CC2)[C@H](C)CO3)c1 | -2 | 0 | -3 | 6
CNC(=O)c1ccsc1NC(=O)CCS(=O)(=O)c1ccc(C)cc1 | 0 | 0 | 2 | 0
CC(=O)c1cccc(NC(=S)NC(=O)Cc2ccccc2)c1 | -1 | 0 | -1 | -2
Cc1cc2oc(C(=O)Nc3ccc(S(N)(=O)=O)cc3)c(C)c2cc1Cl | 2 | 43* | 1 | -4
COc1cccc(S(=O)(=O)N(C)C[C@@H]2Oc3cc(C4=CCCCC4)ccc3S(=O)(=O)N([C@@H](C)CO)C[C@@H]2C)c1 | x | 0 | x | 21*
O=C(C[C@@H]1C=C[C@H](NC(=O)C2CC2)[C@@H](CO)O1)Nc1nccs1 | -2 | 0 | 1 | -3
C/C=C/c1ccc2c(c1)O[C@H](CN(C)CC1CCCC1)[C@@H](C)CN([C@H](C)CO)S2(=O)=O | -7 | 0 | 0 | 15*
C[C@@H]1CCCCO[C@@H](CN(C)S(=O)(=O)c2cccs2)[C@H](C)CN([C@@H](C)CO)C(=O)c2cc(NC(=O)Nc3ccc(C(F)(F)F)cc3)ccc2O1 | -2 | 0 | 2 | 10
O=C(Cc1ccc(F)cc1)NC1CCSC1=O (stereo not given) | 4 | 43* | 1 | 1
O=C(C[C@@H]1CC[C@@H](NS(=O)(=O)c2ccc(F)cc2)[C@@H](CO)O1)N1CCC(Cc2ccccc2)CC1 | 1 | 0 | -1 | 28*
CSC1=NSC2=NC(=O)/C(=C/c3coc4ccccc4c3=O)C(=N)N12 | 1 | 0 | 16 | 2
NC(=O)c1sc(=S)n2c1[nH]c(=O)c1sccc12 | -1 | 47* | -1 | 10
CC(=O)Cc1nsc(NC(=O)c2ccc(-c3cccc(Cl)c3)o2)n1 | 1 | 1.4* | 0 | 1
CCc1ccccc1NC(=O)CNC(=O)CNC(=O)c1cccs1 | 0 | 0 | 0 | 53*
SMILES | ERAP1 inh | FGF22 binding | CASP6 VEID inh | SIRT5 block
C=C(C)C(=O)Nc1ccc2c(c1)OCCOCCOCCO2 | -7 | 0 | 53* | -2
CC(C)CC#Cc1ccc2c(c1)O[C@@H](CN(C)C(=O)c1ccccc1)[C@H](C)CN([C@H](C)CO)S2(=O)=O | 1 | -1 | -2 | 11
COC(=O)[C@@H]1CCCN1C(=O)CCc1nnc(C2CCCCC2)o1 | 5 | 0 | -2 | -1
COc1cccc(C(=O)N2C[C@@H]3[C@H](c4ccccc42)[C@@H](CO)N3C(=O)c2ccccc2)c1 | 1 | 0 | -2 | 1
Cc1ccc(S(=O)(=O)N(C)C[C@H]2Oc3c(NC(=O)Nc4ccc5c(c4)OCO5)cccc3C(=O)N([C@H](C)CO)C[C@H]2C)cc1 | -5 | 1 | -1 | 12
CCC(=O)N1CC2(C1)[C@H](c1ccc(-c3ccc(F)cc3)cc1)[C@H](CO)N2S(C)(=O)=O | 1 | 0 | 0 | -2
Cn1c(=O)c2[nH]c(CCNC(=O)c3ccccc3)nc2n(C)c1=O | -1 | 43* | 4 | x
